# Results published in PubChem BioAssay (NCATS).
# “And” between values parts separate entries of the source, which are not always exact repeats. Identical values can stand only once. Unmarked numbers belong to inactive results. Inconclusive results are not listed. This is one part of the list. Where a call stands in place of a potency, no number is given. The source made the active and inactive calls. The call rests on the fitted dose curve; in most records, active means well fitted curve in the direction sought with a large enough effect; inconclusive means small, poorly fitted or top-dose-only effect, or another doubt; inactive means no such curve, though single readings can be large; an effect the other way counts as inactive or inconclusive.
# Experiments:
# [1] = molecular target: Peroxisome proliferator-activated receptor alpha (Homo sapiens) (UniProt Q07869); experiment: qHTS assay for small molecule agonists of the peroxisome proliferator-activated receptor alpha (PPARalpha) signaling pathway (AID 651778); conditions: PathHunter PPARalpha complementation, chemiluminescence, 6 h; active compounds read high
# Chain of Peroxisome proliferator-activated receptor alpha (Homo sapiens) (Q07869 whole entry, looked up): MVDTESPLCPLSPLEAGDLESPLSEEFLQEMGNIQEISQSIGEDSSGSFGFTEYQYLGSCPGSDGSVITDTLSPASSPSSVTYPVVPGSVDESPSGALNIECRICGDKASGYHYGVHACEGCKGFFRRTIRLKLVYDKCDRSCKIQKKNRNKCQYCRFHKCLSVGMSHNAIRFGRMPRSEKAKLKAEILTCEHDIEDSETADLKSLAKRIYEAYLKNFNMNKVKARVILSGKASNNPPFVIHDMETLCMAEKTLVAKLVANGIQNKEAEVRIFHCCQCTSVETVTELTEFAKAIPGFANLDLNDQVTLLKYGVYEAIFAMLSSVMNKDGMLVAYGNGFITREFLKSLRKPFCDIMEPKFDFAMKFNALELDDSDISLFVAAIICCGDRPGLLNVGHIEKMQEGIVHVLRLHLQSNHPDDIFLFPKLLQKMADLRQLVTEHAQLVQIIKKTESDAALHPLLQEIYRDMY
# In short: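 Chemiluminescence from complemented enzyme reported PPARalpha activation in cells after 6 hr of compound treatment at 37 C. The detection reagent was incubated for 60 min at room temperature, and compounds were scored as agonists.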
# [2] = molecular target: Nuclear receptor ROR-gamma (Homo sapiens) (UniProt P51449); experiment: qHTS assay for small molecule antagonists of the retinoid-related orphan receptor gamma (ROR-gamma) signaling pathway (AID 651802); conditions: ROR-gamma antagonist cell reporter assay; series mostly up to 92.2 µM; further: nearly all actives have a fitted effect of over 60% in size; further: potency means the concentration at half of the fitted maximal effect
# Chain of Nuclear receptor ROR-gamma (Homo sapiens) (P51449 whole entry, looked up): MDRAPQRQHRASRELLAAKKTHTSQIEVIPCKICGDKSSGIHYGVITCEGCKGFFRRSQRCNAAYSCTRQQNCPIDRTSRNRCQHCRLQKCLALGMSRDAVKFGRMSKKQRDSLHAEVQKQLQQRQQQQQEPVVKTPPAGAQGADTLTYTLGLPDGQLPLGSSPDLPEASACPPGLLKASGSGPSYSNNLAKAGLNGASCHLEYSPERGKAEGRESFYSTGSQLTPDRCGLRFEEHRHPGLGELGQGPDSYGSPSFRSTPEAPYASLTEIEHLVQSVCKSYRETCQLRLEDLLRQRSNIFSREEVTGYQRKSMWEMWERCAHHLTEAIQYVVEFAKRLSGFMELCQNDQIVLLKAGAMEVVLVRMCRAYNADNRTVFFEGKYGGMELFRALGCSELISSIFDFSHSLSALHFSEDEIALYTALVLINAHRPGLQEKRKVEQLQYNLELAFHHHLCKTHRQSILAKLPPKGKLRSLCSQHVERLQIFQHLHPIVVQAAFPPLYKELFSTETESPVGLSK
# In short: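 Doxycycline-induced reporter activity in engineered CHO cells (TET-inducible ROR, RORE-LUC) was measured by luminescence after 16hr compound exposure at 37C.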
# [3] = qHTS for compounds that reverse cellular toxicity of Amyloid beta (A-beta) peptide in yeast: LOPAC Validation Assay (AID 720559); conditions: yeast expressing A-beta; Potency: rescue of growth toxicity; series mostly up to 46.1 µM
# In short: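 Here, A-beta-toxic yeast grow with test compounds at 30 C for 48 hr before optical density at 600 nm is recorded; data are normalized against DMSO and the FeCl3-clioquinol control.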
# [4] = qHTS for Activators of Parkin Expression: LOPAC Validation Assay (NLuc Reporter) (AID 720572); conditions: Parkin promoter NanoLuc reporter cells, luminescence; series mostly up to 46.1 µM
# In short: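 Compound effects on Parkin promoter activity were measured as NanoLuc luminescence after 24 h at 37 C. The neuronal reporter line also carried FLuc, which was read first. LOPAC compounds were tested at 7 concentrations, with normalization to DMSO (0%) and positive control (100%).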
# [5] = molecular target: DNA polymerase iota (Homo sapiens) (UniProt Q9UNA4); experiment: qHTS for Inhibitors of Polymerase Iota: Confirmatory Assay for Cherry-picked Compounds (AID 720496); conditions: Pol iota primer extension, TAMRA/BHQ fluorescence; further: potency means the concentration at half of the fitted maximal effect
# Chain of DNA polymerase iota (Homo sapiens) (Q9UNA4 whole entry, looked up): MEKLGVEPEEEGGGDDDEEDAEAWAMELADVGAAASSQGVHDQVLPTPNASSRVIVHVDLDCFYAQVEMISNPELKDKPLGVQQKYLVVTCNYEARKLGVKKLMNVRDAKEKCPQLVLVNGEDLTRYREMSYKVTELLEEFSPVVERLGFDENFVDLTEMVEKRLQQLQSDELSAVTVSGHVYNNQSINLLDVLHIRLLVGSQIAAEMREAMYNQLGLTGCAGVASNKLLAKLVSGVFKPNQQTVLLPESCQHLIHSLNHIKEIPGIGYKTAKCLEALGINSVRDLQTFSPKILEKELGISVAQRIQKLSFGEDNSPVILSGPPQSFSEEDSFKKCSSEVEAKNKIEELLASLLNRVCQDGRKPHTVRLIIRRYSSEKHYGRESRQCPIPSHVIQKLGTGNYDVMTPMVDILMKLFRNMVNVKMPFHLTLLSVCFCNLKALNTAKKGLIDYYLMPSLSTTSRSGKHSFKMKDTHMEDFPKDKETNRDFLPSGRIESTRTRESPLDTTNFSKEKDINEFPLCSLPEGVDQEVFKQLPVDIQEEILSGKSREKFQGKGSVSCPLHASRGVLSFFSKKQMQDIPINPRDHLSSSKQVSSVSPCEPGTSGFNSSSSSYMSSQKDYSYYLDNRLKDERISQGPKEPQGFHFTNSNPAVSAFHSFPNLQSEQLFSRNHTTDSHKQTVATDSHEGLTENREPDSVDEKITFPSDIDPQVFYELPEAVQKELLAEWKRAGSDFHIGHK
# Text: DNA polymerases, such as polymerase iota (Pol iota), are involved in DNA repair. Pol iota specifically plays an important role in translesion synthesis, where the normal high-fidelity DNA polymerases cannot proceed and DNA synthesis stalls. […] Thus, while Pol eta and most likely Pol iota's normal functions are to protect humans against the deleterious consequences of DNA damage, under certain conditions they can have deleterious effects on human health. As a consequence, small molecule inhibitors of Pol iota (identified from a high throughput replication assay) have potential therapeutic applications. A 1536-well format, fluorescence based, high-throughput screen (AID 588590) is developed in collaboration with the National Institute of Child Health & Human Development (NICHD) to screen for inhibitors of the […]. This screen is used to validate the activity of the selected compounds from the primary assay against the […]. Inhibition is the desired outcome for this assay. […]
# Three microliters of reagents (buffer in column 3 and 4 as negative control while 10 nM Pol iota in columns 1, 2, and 5-48) were dispensed into a 1536-well black solid-bottom plate. […] The assay plates were initially read after 0 min and again after 10 min of kinetic reaction using the PerkinElmer Viewlux reader equipped with 525 nm excitation and 598 nm emission filters.
# [6] = molecular target: DNA polymerase kappa (Homo sapiens) (UniProt Q9UBT6); experiment: qHTS for Inhibitors of Polymerase Kappa: Confirmatory Assay for Cherry-picked Compounds (AID 720501); conditions: purified Pol-kappa, fluorescent strand-displacement substrate; further: potency means the concentration at half of the fitted maximal effect
# Chain of DNA polymerase kappa (Homo sapiens) (Q9UBT6 whole entry, looked up): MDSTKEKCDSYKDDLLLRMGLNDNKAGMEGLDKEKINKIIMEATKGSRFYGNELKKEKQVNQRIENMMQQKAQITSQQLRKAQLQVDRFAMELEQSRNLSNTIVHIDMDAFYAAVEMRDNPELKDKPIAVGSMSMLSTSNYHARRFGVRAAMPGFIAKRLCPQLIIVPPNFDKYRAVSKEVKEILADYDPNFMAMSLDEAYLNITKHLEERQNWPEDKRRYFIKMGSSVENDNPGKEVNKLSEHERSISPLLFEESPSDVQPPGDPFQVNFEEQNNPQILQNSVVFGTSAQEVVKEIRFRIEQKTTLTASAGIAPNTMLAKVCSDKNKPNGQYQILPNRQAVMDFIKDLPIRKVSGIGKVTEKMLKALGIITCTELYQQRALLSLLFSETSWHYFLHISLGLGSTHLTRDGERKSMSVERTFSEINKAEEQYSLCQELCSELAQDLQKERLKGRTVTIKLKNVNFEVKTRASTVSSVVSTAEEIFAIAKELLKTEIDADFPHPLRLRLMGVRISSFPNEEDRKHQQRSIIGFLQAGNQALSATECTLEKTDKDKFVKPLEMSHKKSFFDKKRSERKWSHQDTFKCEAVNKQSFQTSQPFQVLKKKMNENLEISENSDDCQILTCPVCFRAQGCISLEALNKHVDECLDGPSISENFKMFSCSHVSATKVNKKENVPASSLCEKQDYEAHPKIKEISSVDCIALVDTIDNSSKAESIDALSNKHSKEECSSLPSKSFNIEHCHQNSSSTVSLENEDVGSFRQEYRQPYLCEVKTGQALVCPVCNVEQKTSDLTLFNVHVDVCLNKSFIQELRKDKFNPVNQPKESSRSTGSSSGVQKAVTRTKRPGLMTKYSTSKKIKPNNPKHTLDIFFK
# In short: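 Strand-displacement fluorescence read-out: TAMRA reporter released from a BHQ-2-quenched template, measured at 525/598 nm over a 10 min kinetic window. Substrate was 50 nM final; enzyme was 10 nM Pol-kappa, preincubated 15 min at room temperature with compound.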
# [7] = molecular target: DNA polymerase eta (Homo sapiens) (UniProt Q9Y253); experiment: qHTS for Inhibitors of Polymerase Eta: Confirmatory Assay for Cherry-picked Compounds (AID 720502); conditions: Pol eta primer extension, TAMRA/BHQ fluorescence, 10 min; further: potency means the concentration at half of the fitted maximal effect
# Chain of DNA polymerase eta (Homo sapiens) (Q9Y253 whole entry, looked up): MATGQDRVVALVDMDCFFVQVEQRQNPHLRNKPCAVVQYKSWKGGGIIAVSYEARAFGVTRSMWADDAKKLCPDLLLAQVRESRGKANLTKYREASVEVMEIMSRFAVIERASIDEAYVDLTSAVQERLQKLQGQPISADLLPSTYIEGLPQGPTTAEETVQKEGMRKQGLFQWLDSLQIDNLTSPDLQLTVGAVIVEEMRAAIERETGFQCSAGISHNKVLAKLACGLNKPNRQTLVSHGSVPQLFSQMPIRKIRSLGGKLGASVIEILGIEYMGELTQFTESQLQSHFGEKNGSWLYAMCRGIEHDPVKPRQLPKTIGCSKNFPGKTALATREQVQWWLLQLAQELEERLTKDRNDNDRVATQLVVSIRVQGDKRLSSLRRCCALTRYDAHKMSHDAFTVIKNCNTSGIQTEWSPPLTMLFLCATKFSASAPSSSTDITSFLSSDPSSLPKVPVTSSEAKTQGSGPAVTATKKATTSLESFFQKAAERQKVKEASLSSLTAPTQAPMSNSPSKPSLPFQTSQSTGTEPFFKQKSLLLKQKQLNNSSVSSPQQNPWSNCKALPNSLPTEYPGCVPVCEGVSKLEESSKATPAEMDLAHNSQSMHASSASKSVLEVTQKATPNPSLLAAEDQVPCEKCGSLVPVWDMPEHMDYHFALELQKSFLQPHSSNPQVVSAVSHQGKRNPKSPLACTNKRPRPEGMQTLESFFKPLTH
# In short: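 The reaction starts with 50 nM final labeled DNA substrate added to Pol eta (10 nM) that had sat with compound for 15 min. TAMRA emission at 598 nm is read at 0 and 10 min.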
# [8] = molecular target: Tyrosine-protein kinase Yes (Homo sapiens) (UniProt P07947); experiment: qHTS for small molecule inhibitors of Yes1 kinase: Primary Screen (AID 686947); conditions: Yes1 kinase biochemical qHTS inhibition; series mostly up to 76.9 µM; further: nearly all actives have a fitted effect of over 60% in size
# Chain of Tyrosine-protein kinase Yes (Homo sapiens) (P07947 whole entry, looked up): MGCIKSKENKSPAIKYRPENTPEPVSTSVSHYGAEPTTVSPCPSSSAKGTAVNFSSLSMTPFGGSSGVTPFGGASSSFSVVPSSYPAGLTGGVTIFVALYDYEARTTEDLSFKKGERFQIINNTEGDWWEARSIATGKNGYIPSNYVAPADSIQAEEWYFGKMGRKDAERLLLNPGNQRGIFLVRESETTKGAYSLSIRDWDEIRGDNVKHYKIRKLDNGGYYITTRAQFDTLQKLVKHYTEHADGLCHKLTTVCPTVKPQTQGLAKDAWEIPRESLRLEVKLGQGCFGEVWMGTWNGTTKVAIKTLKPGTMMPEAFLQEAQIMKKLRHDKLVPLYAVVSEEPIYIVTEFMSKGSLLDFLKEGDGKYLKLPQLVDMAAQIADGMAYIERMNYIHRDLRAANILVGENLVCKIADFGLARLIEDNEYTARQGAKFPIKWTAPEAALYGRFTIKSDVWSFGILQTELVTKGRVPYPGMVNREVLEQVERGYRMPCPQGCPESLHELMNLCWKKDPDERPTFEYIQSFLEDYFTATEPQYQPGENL
# Text: (§1) The Src family of non-receptor protein tyrosine kinases contains nine members, including Yes1, Src, Fyn, Lyn, and […]. These kinases have important roles in a variety of cellular functions, such as cell proliferation, survival, and differentiation. Src, the most well characterized member of this family, has been previously identified as a proto-oncogene. […] In melanoma, it has been shown that Yes1, and not other family members, such as Src, is functionally involved in the malignant phenotype. Additionally, a recent study examining the downregulation of Yes1 by shRNA found significant effects on cell survival/growth for basal-like and Her2-positive breast cancers. […]
# (§2) Two micoliter of Yes1 enzyme (columns 1-2, 5-48; Millipore, Billerica, MA) are dispensed into Greiner, white solid-bottom 1536-well assay plates; columns 3 and 4 receive buffer without Yes1 as a control for maximum inhibition. […] The production of ADP is then quantified by the ADP-Glo Kit (Promega, Madison, WI). First, 2 uL of the first kit reagent is added, and the reaction is incubated for 45 minutes; then, 4 uL of the second kit reagent are added and the reaction is incubated for 30 minutes at which time the luminescence is read on a Viewlux plate reader (Perkin-Elmer, Waltham, MA). […]
# [9] = qHTS for small molecule inhibitors of Yes1 kinase: Counter Assay (AID 686950); conditions: series mostly up to 76.9 µM;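 further: no kinase present so only ADP-Glo detection of a fixed ADP amount is tested; luminescence from ADP-Glo reporting ADP in a fixed ATP and ADP mixture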
# Text: as §1, with “cancers. Despite the potential for Yes1 to be a target for the above-described cancers, there are very few reports on the identification of potent and selective inhibitors of Yes1 kinase.” for “cancers.”
# as §2, with “microliter” for “micoliter”, “buffer” for “Yes1 enzyme”, “1-48)” for “1-2, 5-48; Millipore, Billerica, MA)”, “plates.” for “plates; columns 3 and 4 receive buffer without Yes1 as a control for maximum inhibition.”, “amount” for “production”
# [10] = molecular target: Arylsulfatase A (Homo sapiens) (UniProt P15289); experiment: qHTS screen for enhancers of Arylsulfatase A (ASA1): LOPAC Validation Assay (AID 720538); conditions: ASA enzyme activity, LOPAC qHTS enhancer assay; series mostly up to 57.5 µM
# Chain of Arylsulfatase A (Homo sapiens) (P15289 whole entry, looked up): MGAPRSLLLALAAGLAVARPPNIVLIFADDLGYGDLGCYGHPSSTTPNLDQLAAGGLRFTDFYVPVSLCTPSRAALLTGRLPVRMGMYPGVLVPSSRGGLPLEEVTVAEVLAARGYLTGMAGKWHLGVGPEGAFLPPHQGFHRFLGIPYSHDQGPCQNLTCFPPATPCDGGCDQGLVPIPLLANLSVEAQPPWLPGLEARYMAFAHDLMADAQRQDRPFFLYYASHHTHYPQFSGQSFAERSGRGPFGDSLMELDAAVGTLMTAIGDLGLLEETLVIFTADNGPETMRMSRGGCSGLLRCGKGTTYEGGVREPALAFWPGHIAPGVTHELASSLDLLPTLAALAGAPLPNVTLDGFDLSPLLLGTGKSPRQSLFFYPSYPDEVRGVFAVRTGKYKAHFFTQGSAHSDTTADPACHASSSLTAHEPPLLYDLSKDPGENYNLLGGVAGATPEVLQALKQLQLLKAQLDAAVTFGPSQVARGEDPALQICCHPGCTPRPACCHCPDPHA
# In short: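 Cell-based enhancement test: residual ASA activity in SV40-transformed I179S patient fibroblasts is measured by pNCS turnover (0.5mM final, 14h, room temperature) following 48h compound incubation; higher fluorescence indicates activation.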
smiles,measurement,setting,value
c1ccc2sc(SSc3nc4ccccc4s3)nc2c1,max response,[1],-2.43% and -7.65%
same,Potency,[2],inactive
C=CCCCCCCCCC(=O)O,max response,[1],3.91%
Nc1ccc(O)c(C(=O)O)c1,max response,[1],-9.31% and -0.252%
same,Potency,[2],inactive
c1cnc2c(c1)ccc1cccnc12,max response,[1],-3.72%
same,Potency,[2],2.37 µM (active)
same,Potency,[3],inactive
CCCOC(=O)c1ccc(O)cc1,max response,[1],0.116% and 2.06% and -4.76%
same,Potency,[2],inactive
O=c1cc(-c2ccccc2)oc2ccccc12,max response,[1],0.229% and -0.923%
O=C(O)/C=C\C(=O)O,max response,[1],-3.33%
same,Potency,[2],inactive
O=C(OCc1ccccc1)c1ccccc1,max response,[1],-1.34%
Nc1nc2ccc([N+](=O)[O-])cc2s1,max response,[1],-11%
CN(C)c1ccc(N=NS(=O)(=O)O)cc1,max response,[1],-7.89% and -1.86%
same,Potency,[2],5.96 µM (active)
O=C(O)c1cc(O)c(O)c(O)c1,max response,[1],-13%
same,Potency,[2],inactive
O=C(Nc1ccccc1)c1cc([N+](=O)[O-])ccc1Cl,max response,[1],0.605%
same,Potency,[4],inactive
Nc1ccc(O)c([N+](=O)[O-])c1,max response,[1],-1.01% and 0.176%
CO/N=C(\C(=O)N[C@@H]1C(=O)N2C(C(=O)O)=C(COC(C)=O)CS[C@H]12)c1csc(N)n1 (stereo in doubt),Potency,[5],18.9 µM (active)
same,Potency,[6],9.47 µM (active) and 8.44 µM (active)
same,Potency,[7],15.1 µM (active) and 19 µM (active) and 8.49 µM (active)
C=CCc1cccc(/C=N/NC(=O)CN2CCN(Cc3ccccc3)CC2)c1O,outcome,[8],inactive
same,outcome,[9],inactive
Nc1cc(-c2ccncc2)c[nH]c1=O,max response,[1],-1.14%
CN1CC(=O)N/C1=N/C(=O)Nc1cccc(Cl)c1,outcome,[8],inactive
same,outcome,[9],inactive
same,Potency,[3],inactive
same,Potency,[4],inactive
CC(C)OC(=O)c1cc(C(=O)OC(C)C)cc([N+](=O)[O-])c1,max response,[1],0.0203%
CCCCCCCCCCCCCCCC(=O)OC(C)C,max response,[1],0.689%
CC(C)NCC(O)COc1cccc2ccccc12 (centres undefined),max response,[1],-1.25% and -0.701%
same,Potency,[2],inactive
same,Potency,[10],inactive
same,Potency,[3],inactive
same,Potency,[4],inactive
O=C(O)[C@H](O)[C@@H](O)[C@H](O)[C@H](O)CO,max response,[1],-0.488%
COc1cc(CNC(=O)CCCC/C=C/C(C)C)ccc1O,max response,[1],-1.35% and 5.82%
CCCCCCCCCCCCCCCCCC(=O)O,max response,[1],3.29% and 5.21% and -0.146%
same,Potency,[2],inactive
N=C1N=C(N)c2cc3ccccc3cc21,max response,[1],-3.58%
same,Potency,[2],59.6 µM (active)
CC1(C)S[C@@H]2[C@H](NC(=O)[C@H](N)c3ccccc3)C(=O)N2[C@H]1C(=O)O,max response,[1],-1.69%
S=c1[nH]c2ccccc2s1,max response,[1],-10.8% and -7.19%
same,Potency,[2],inactive
NCCO,max response,[1],-2.8%
same,Potency,[2],inactive
CN1CCC[C@H]1c1cccnc1,max response,[1],-3.15% and -0.899%
same,Potency,[3],inactive
same,Potency,[4],inactive
CN(C)CCC(c1ccc(Cl)cc1)c1ccccn1 (centres undefined),max response,[1],-7.82%
same,Potency,[2],inactive
same,Potency,[3],inactive
same,Potency,[4],inactive
O=C1CN(/N=C/c2ccc([N+](=O)[O-])o2)C(=O)N1,max response,[1],-1.28%
COc1cc(/C=C/C(=O)CC(=O)/C=C/c2ccc(O)c(OC)c2)ccc1O,max response,[1],-5.38%
C#C[C@]1(O)CC[C@H]2[C@@H]3CCc4cc(O)ccc4[C@H]3CC[C@@]21C,max response,[1],-1.9% and -2.24%
same,Potency,[2],33.5 µM (active)
Oc1ccccc1O,max response,[1],-0.837%
same,Potency,[10],inactive
same,Potency,[3],inactive
same,Potency,[4],inactive
CN(C)c1ccc(C(=C2C=CC(=[N+](C)C)C=C2)c2ccccc2)cc1,max response,[1],-10.3%
Nc1ccc([N+](=O)[O-])cc1O,max response,[1],-5.57% and -3.71%
same,Potency,[2],inactive
CC[C@@H](C)[C@H]1O[C@]2(CC[C@H]1C)C[C@@H]1C[C@@H](CC=C(C)[C@@H](O[C@H]3C[C@H](OC)[C@@H](O[C@H]4C[C@H](OC)[C@@H](O)[C@H](C)O4)[C@H](C)O3)[C@@H](C)C=CC=C3CO[C@@H]4[C@H](O)C(C)=C[C@@H](C(=O)O1)[C@]34O)O2,Potency,[10],inactive
Nc1nc(SCc2ccc([N+](=O)[O-])cc2)c2ncn([C@@H]3O[C@H](CO)[C@@H](O)[C@H]3O)c2n1,Potency,[10],inactive
same,Potency,[3],inactive
CCN1/C(=C/C(C)=O)Sc2ccc(OC)cc21,Potency,[10],inactive
same,Potency,[3],inactive
C=CC(N)CCC(=O)O (centres undefined),Potency,[10],inactive
Nc1ncnc2c1c(I)cn2[C@@H]1C[C@H](N)[C@@H](O)[C@H]1O,Potency,[10],inactive
same,Potency,[3],inactive
Nc1nc(Cl)nc2c1ncn2[C@@H]1O[C@H](CO)[C@@H](O)[C@H]1O,Potency,[10],inactive
same,Potency,[3],inactive
N=c1ccn2c(n1)O[C@H]1[C@H](O)[C@@H](CO)O[C@H]12,Potency,[10],inactive
same,Potency,[3],inactive
CC12C(=O)OC(=O)C1(C)C1CCC2O1 (centres undefined),Potency,[10],inactive
same,Potency,[3],inactive
O=C(O)CC[C@@H](C(=O)O)N1C(=O)c2ccccc2C1=O,Potency,[10],inactive
same,Potency,[3],inactive
